Measurements from PubChem BioAssay (NCI).
The panel holds about 83,000 compounds, 20% with a hit somewhere; the sample as a whole holds those more often.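 Cells were grown in 96-well plates and exposed to the test compound at a single concentration for 48 hours; results are reported as percent growth, with values below 10 considered active.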 Unmarked numbers belong to inactive results. The source made the active and inactive calls.

How the values were obtained:
Assay in all cases: NCI-60 one-dose screen, 48 h (100 = growth as untreated, 0 = no growth, -100 = all killed)
Details in all cases: 10 µM unless noted
NCI-H23 lung = test system: NCI-H23 lung
NCI-H226 lung = test system: NCI-H226 lung
NCI-H322M lung = test system: NCI-H322M lung
HOP-62 NSCLC = test system: HOP-62 NSCLC
NCI-H460 lung = test system: NCI-H460 lung
HOP-92 NSCLC = test system: HOP-92 NSCLC
NCI-H522 lung = test system: NCI-H522 lung
A549/ATCC NSCLC = test system: A549/ATCC NSCLC
786-0 renal = test system: 786-0 renal
COLO 205 colon = test system: COLO 205 colon

| Compound | growth (NCI-H23 lung) | growth (NCI-H226 lung) | growth (NCI-H322M lung) | growth (HOP-62 NSCLC) | growth (NCI-H460 lung) | growth (HOP-92 NSCLC) | growth (NCI-H522 lung) | growth (A549/ATCC NSCLC) | growth (786-0 renal) | growth (COLO 205 colon) |
| --- | --- | --- | --- | --- | --- | --- | --- | --- | --- | --- |
| Cc1c(Cl)cccc1NC(=O)c1sc2nc3c(cc2c1N)CCCCC3 | 48% | 71.6% | 49.8% | 43.2% | 16.4% | 37.8% | 10% | 34.5% | 32.1% | 9.8% (active) |
| COc1ccc2c(c1)Oc1nc(N)c(C#N)c(N)c1C2Sc1ccc(O)cc1 (stereo not drawn) | 93% | 94.5% | 100% | 94.5% |  | 92.4% | -37.8% (active) | 98.4% | 106% | 79.7% |
| COC(=O)/C=C1\SC(=Nc2cccc(Cl)c2)N(CCc2c[nH]c3ccccc23)C1=O | 69.9% | 101% | 62% | 41.5% |  | 82.4% | 24.2% | 48% | 60.6% | 12.1% |
| CCC[S@](=O)c1ccc2nc(NC(=O)OC)[nH]c2c1 | 98.2% | 89.9% | 98.6% | 84.6% |  | 96.5% | 70.7% | 75.6% | 94.2% | 100% |
| CCCCCCCCCCCCCC1=NCC[N+]1(CCO)Cc1ccccc1 (stereo not drawn) | -67% (active) | -30.2% (active) | -6.75% (active) | -82.6% (active) |  | -73.1% (active) | -82.6% (active) | -68.8% (active) | -80.5% (active) | -75.5% (active) |
| CN1CCN(C(=O)[C@@]2(C)CC[C@]3(C)CC[C@]4(C)C(=CC[C@@H]5[C@@]6(C)CC[C@H](OC(=O)c7cccnc7)C(C)(C)[C@@H]6CC[C@]54C)[C@@H]3C2)CC1 | 75.3% | 95.2% | 94.9% | 83.7% |  | 79.2% | 98.6% | 69.8% | 13% | 68.3% |
| NS(=O)(=O)c1ccc(-n2nc(-c3ccccc3)ccc2=O)cc1 | 101% | 100% | 115% | 102% |  | 97.1% | 89.9% | 112% | 93.8% | 125% |
| CC1(c2ccccc2Cl)NC(=O)NC1=O (stereo not drawn) | 95.2% | 98.6% | 98.8% | 86.4% |  | 83.1% | 85% | 91.2% | 99.2% | 108% |
| Cn1nc(C(F)(F)F)c(-c2cc(C(F)(F)F)cc(C(F)(F)F)c2)c1-c1ccc(OCc2ccc(Cl)cc2)cc1O | 0.56% (active) | 13.9% | 5.67% (active) | -9.87% (active) |  | -20.1% (active) | -9.19% (active) | 10.5% | 2.41% (active) | -90.7% (active) |
| O=C1C(Cl)=C(Nc2ccc3c(c2NC2=C(Cl)C(=O)c4ccccc4C2=O)C(=O)c2ccccc2C3=O)C(=O)c2ccccc21 | -3.56% (active) | 36.9% | 46.9% | 39.5% |  | 61.4% | 12.4% | -31.8% (active) | 48.5% | 21.1% |
| CCOC(=O)C1=C(C)n2nc(CC#N)c(C#N)c2NC1c1ccc(CC)cc1 (stereo not drawn) | 85.6% | 87.6% | 85.6% | 81.7% |  | 85.9% | 85.5% | 96.5% | 106% | 97.8% |
| COc1ccc2oc(=O)cc(-c3c(C#N)c(N)n4nc(N)c(C#N)c4c3C#N)c2c1 | 102% | 95.4% | 96.8% | 90.9% |  | 97.3% | 80.1% | 95% | 103% | 108% |
| COc1ccc(-c2nc(C#N)c(NCC(c3ccc(Cl)cc3)N3CCCCC3)o2)cc1 (stereo not drawn) | 91.7% | 96% | 83.7% | 107% | 101% | 89.3% | 84.6% | 93.5% | 92.5% | 87.6% |
| CC(=O)c1c(OCC#N)ccc2c(C)cc(=O)oc12 | 109% | 112% | 113% | 94.7% |  | 108% | 77.3% | 99.9% | 106% | 104% |
| N#Cc1c(-c2ccc(F)cc2)nc(N=Nc2c(O)[nH]c3ccccc23)nc1N1CCOCC1 | 70.3% | 57.7% | 61.4% | 72% | 30.9% | 17.3% | 78.6% | 23.4% | 59.4% | 77.9% |
| Nc1cc(N)c(S(=O)(=O)O)cc1N=Nc1cc([N+](=O)[O-])ccc1O | 94.5% | 101% | 94.9% | 90.6% |  | 89.4% | 88.3% | 95.7% | 110% | 108% |
| O=[N+]([O-])c1cccc(CN(Cc2cccc([N+](=O)[O-])c2O)c2ccccc2)c1O | 58.4% | 83.2% | 60.1% |  | 80.1% | 54.5% | 63.9% | 71% | 51.1% | 78% |
| Cc1cnc(-c2ccc(-c3ccc(NC(=O)Nc4c(F)cc(F)cc4F)cc3F)c3c2C(=O)NC3)[nH]1 | 20.8% | 65.6% | 43.1% |  | -29.5% (active) | 70.8% | 37.2% | 45.2% | 23.1% | 20.5% |
| Cc1cc2ccccc2c[n+]1CC(=O)c1ccc(-c2ccccc2)cc1 | 48.6% | 60.8% | 78.3% |  | 45.9% | 27.8% | 26.8% | 53.3% | 65.9% | 32.5% |
| Cc1ccc(C2=N[C@H]3CCC[C@@H]3N(c3ccccc3)C(C(Cl)Cl)=N2)cc1 | 95.5% | 107% | 93.3% |  | 110% | 107% | 93% | 98.4% | 98.3% | 98.8% |
| C=C(C)[C@@H]1CC[C@]2(C(=O)O)CC[C@]3(C)[C@H](CC[C@@H]4[C@@]5(C)C[C@@H](CC#Cc6ccc(Cl)cc6)C(=O)C(C)(C)[C@@H]5CC[C@]43C)[C@@H]12 | 28.5% | 40.2% | 55.6% |  | 34.8% | 67.9% | 12.6% | 31.3% | 60.5% | 53.8% |
| O=C1NN(c2ccccc2)C(c2ccc(Cl)cc2)N2CCC[C@H]12 (stereo partly drawn) | 90.7% | 95.6% | 94.1% |  | 103% | 100% | 106% | 103% | 105% | 108% |
| OCCNc1nc(NCCO)nc(Nc2ccc(C3=NN(c4ccc(Cl)cc4)C(c4ccc(Cl)cc4)C3)cc2)n1 (stereo not drawn) | 70.4% | 104% | 50.7% |  | 36.2% | 81.9% | 63.9% | 50.9% | 16.7% | 65.5% |
| NC(N)=NC(N)=Nc1cc2ccccc2c2ccccc12 | 44.8% | 54.3% | 53.3% |  | 21.9% | -3.37% (active) | 7.5% (active) | 41.1% | 14.4% | -59% (active) |
| Cc1ccc(C(=O)/C(=C/c2ccc([N+](=O)[O-])cc2)S(=O)Cc2ccccc2)cc1 (stereo not drawn) | 13.6% | 47.1% | 81.6% |  | 22.1% | 36.9% | -32% (active) | 65.1% | -49.5% (active) | -26.4% (active) |
| COc1ccc2nc(-c3ccc(Cl)cc3)cc(-c3nnc(SC/C(=N/O)c4ccccc4)o3)c2c1 | 26.1% | 42.7% | 67.9% |  |  | 60.7% | 45.7% | 37.3% | 24.9% | 31.5% |
| COC(=O)c1nc(-c2ccccc2)oc1S(=O)(=O)n1nc(-c2ccccc2)cc1N | 90.4% | 105% | 90.7% |  | 100% | 72.1% | 44.3% | 102% | 87.3% | -8.05% (active) |
| O=C(CN1N=C(c2ccc(F)cc2)CCC1=O)Nc1nccs1 | 103% | 110% | 100% |  |  | 86.6% | 83.2% | 77.8% | 103% | 113% |
